Among all 360,000 compounds or so, about 7,500 (2.1%) were called active. About 8% were inconclusive and are not listed. The full list was thinned out, with actives kept by preference. Unmarked numbers belong to inactive results. The call rests on the fitted dose curve; in most records, active means well fitted cell-killing curve with a large enough effect; inconclusive means small, poorly fitted or top-dose-only effect, or effect the other way, or another doubt; inactive means no such curve, though single readings can be large or run the other way.
Potency means the concentration at half of the fitted maximal effect.

The experiment in a line: qHTS for induction of synthetic lethality in tumor cells producing 2HG: qHTS for the HT-1080-IDH1KD cell line.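 On activity, negative = toxicity: 0% = DMSO wells and -100% = cell-free medium wells.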 The settings on record: HT-1080 IDH1 knockdown viability, ATP luminescence, 48 h; series mostly up to 46.1 µM; activity, negative = toxicity: at the top concentration. The procedure, abridged:
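CellTiter-Glo luminescence after 48 h compound exposure at 37 degrees C of IDH1-knockdown HT-1080 cells in 5% FBS RPMI. %Activity scaled between DMSO wells and cell-free media wells, with curves fitted and assigned curve classes.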
As to `O=[N+]([O-])c1ccc(CN2CC(N3CC=CC3)CS2(=O)=O)cc1` (stereo not given), the “activity, negative = toxicity” value is 2.68%. On to `Cn1cc(C(=O)c2ccc(Cl)cc2Cl)cc1C(=O)NN`, for which the “activity, negative = toxicity” value is -23%. Still for that read-out and setting: the value for `CCCNC(=O)C1(C)CCN(C(=O)c2cc(F)ccc2C)C1` (stereo not given) was 28.1%; that for `Cc1cc(C)nc(NS(=O)(=O)c2ccc(N3C(=O)C4CCCCC4C3=O)cc2)n1` (stereo not given) was 16.3%. Turning to `CC(C)CC[n+]1ccn(C2=C([O-])c3ccccc3C(=O)/C2=N\S(=O)(=O)c2ccccc2)c1`, the Potency was 11.2 µM (active).

Consider `COc1ccc(-c2c(C#Cc3ccccc3)c3ccccc3n2C)cc1`, for which the “activity, negative = toxicity” value was 10.4%. Turning to `Cc1cccc(NC(=O)c2ccc(S(=O)(=O)N(C)c3ccccc3)cc2)n1`, the “activity, negative = toxicity” value was -21.5%. `CCCCOC(=O)Nc1nnc(CC(=O)NCc2ccccc2)s1`: the Potency is 5.17 µM (active). Take `O=C(Nc1ccc(Cl)cc1)Nc1nnc(/C=C/c2ccccc2)s1`: the “activity, negative = toxicity” value is -6.97%.

Regarding `CN1OC[C@@H]2CN(C(=O)c3cccnc3)[C@H](c3ccc(N4CCCCC4)cc3)C[C@@H]21`, the “activity, negative = toxicity” value is 11.3%. With `CC(OC(=O)c1ccc(NC(=O)CC#N)cc1)C(=O)Nc1ccc(S(=O)(=O)N2CCCC2)cc1` (stereo not given), the “activity, negative = toxicity” value was -9.1%. As to `CCOC(=O)c1ccc(NC(=O)c2cccnc2)cc1`, the Potency was 14.6 µM (active). For the compound `C=CCC[C@H](CCCCC)OC(=O)/C=C/[C@H](O)[C@@H](O)C[C@@H](O)CC=C`, the “activity, negative = toxicity” value is -19.9%. Regarding `Cc1sc2nc(-c3ccccc3F)oc(=O)c2c1C`, the “activity, negative = toxicity” value is 0.555%. Turning to `O=C(COc1ccc(S(=O)(=O)Nc2cccc(C(F)(F)F)c2)cc1)N1CCOCC1`, the “activity, negative = toxicity” value was -12.4%. As to `CCc1nc2ccc(C(=O)Nc3ccc(OC)c(OC)c3)cn2c1N(C)C(=O)c1cccc(OC)c1`, the “activity, negative = toxicity” value is 2.78%. For `CC1(C(=O)O)CCCN(C(=O)/C=C/c2ccccc2)C1` (stereo not given), the “activity, negative = toxicity” value is 16.9%. With `CCCS(=O)(=O)NC(=O)C1(C)CCCN(C(=O)c2cccs2)C1` (stereo not given), the “activity, negative = toxicity” value is 18.4%.

Consider `COc1ccc(NC(=O)CCNC(=O)Cn2cnc3sc4c(c3c2=O)CCCC4)cc1OC`, for which the “activity, negative = toxicity” value is 1.16%. `O=C(CCCN1CCc2[nH]c3ccc(F)cc3c2C1)c1ccc(F)cc1`: the Potency is 20.6 µM (active). On to `CCc1nc(C)cn1S(=O)(=O)c1cc([N+](=O)[O-])ccc1Cl`, for which the Potency is 3.26 µM (active). In the case of `CCOC(=O)[C@H]1Nc2ccc(Cl)cc2[C@@H]2[C@H]1C1CC(c3ccccc31)N2C(=O)OCc1ccccc1` (stereo not given in full), the “activity, negative = toxicity” value was -15.7%.

Regarding `CC(CC(=O)O)C(=O)c1ccc(Cl)c([N+](=O)[O-])c1` (stereo not given), the “activity, negative = toxicity” value is 2.94%.

With `O=C(CC(O)(C(F)(F)F)C(F)(F)F)Nc1ccc(Cl)c(Cl)c1`, the Potency was 11.6 µM (active). Turning to `Cc1cc(C)n(CC(O)CN(c2ccccc2)S(=O)(=O)c2ccc3ccccc3c2)n1` (stereo not given), the “activity, negative = toxicity” value was -8.66%. As for `COC(=O)C1=C(Nc2ccc(C)cc2)C=C(C)C(C(=O)OC)C1c1ccc(F)cc1` (stereo not given), the Potency is 11.2 µM (active).

Turning to `Cc1ccc(NC(=S)N(CCCN2CCC(C)CC2)Cc2ccco2)cc1`, the “activity, negative = toxicity” value is -5.45%. With `CCC(C)C(CO)NC(=O)/C=C/[C@H]1O[C@@H](n2cnc3c(NC(=O)c4ccccc4)ncnc32)[C@H](O)[C@@H]1O` (stereo not given in full), the “activity, negative = toxicity” value was -2.07%.

Take `CC(=O)Oc1ccc(Cn2c(C)c(C(=O)NCc3ccc(C#N)cc3)sc2=O)cc1`: the “activity, negative = toxicity” value was -23%. Same read-out and setting: in the case of `Cc1cccc(S(=O)(=O)N(C)C[C@@H]2OCc3cnnn3CCCC(=O)N([C@H](C)CO)C[C@@H]2C)c1` it was 1.61%. For `CC1=C(C(=O)N(C(C)C)C(C)C)CC(CC(=O)NCC2CCCCC2)C(=O)N1Cc1ccccc1` (stereo not given), the “activity, negative = toxicity” value is -0.475%. As for `COc1ccc(CN2CCC(C)(Oc3cccc(F)c3)C2)c2ccccc12` (stereo not given), the “activity, negative = toxicity” value is -12.9%.

On to `CC1(C(=O)NS(=O)(=O)c2ccccc2Cl)CCN1C(=O)c1cccc(F)c1` (stereo not given), for which the “activity, negative = toxicity” value was 8.85%. For the compound `COc1ccc(CN2C[C@H]3CON(C)[C@H]3C[C@H]2c2ccc(-c3cccc(F)c3)cc2)cc1`, the “activity, negative = toxicity” value is -23%. Still for that read-out and setting: in the case of `CCNC(=S)Nc1ccc2c(c1)c(=O)n(C)n2Cc1ccc(Cl)cc1` it was 3.42%. With `COc1ccc(CCNC(=O)Cc2ccc(C)cc2)cc1OC`, the “activity, negative = toxicity” value is -3.7%. In the case of `CC(C)NC(=O)C1(C)CCCCN1Cc1cccc(C(F)(F)F)c1` (stereo not given), the “activity, negative = toxicity” value is 13.6%. For `COC(=O)C(Cc1c[nH]c2ccccc12)NC(=O)CCNC(=O)c1ccco1` (stereo not given), the “activity, negative = toxicity” value is 1.68%. Still for that read-out and setting: in the case of `CC1(C)C2CCC1(C)C(OC(=O)c1ccc(O)cc1)C2` (stereo not given) it was -11.3%. With `CC1(C)CCSC(/C=C/c2ccccc2)=N1`, the Potency was 25.9 µM (active).

Turning to `COc1ccc(-c2ccc3[nH]c4c(c3c2)CCN2C[C@H]3[C@H](C)ON(C)[C@H]3C[C@@H]42)cc1`, the “activity, negative = toxicity” value was -27.7%. `CCN(CCN(C)C)C(=O)c1ccc2nc(C)c(N(C)C(=O)CCc3ccccc3)n2c1`: the “activity, negative = toxicity” value is -0.559%. Same read-out and setting: the value for `CC(=O)OC[C@@H]1CN(Cc2ccccc2)C[C@H](n2cnc3c(NCc4ccco4)ncnc32)O1` was 19.6%; that for `COc1ccc(-c2c(C)cc3oc(=O)cc(-c4ccccc4)c3c2C)cc1OC` was 5.89%.

`O=C(NCc1cccnc1)Nc1ccccc1F`: the “activity, negative = toxicity” value was 17.2%. Turning to `Cc1ccc(Cc2c(-c3ccccc3)nc3ccc(Cl)cn23)cc1`, the “activity, negative = toxicity” value is -1.66%. Still for that read-out and setting: in the case of `O=C1CCC(C(=O)OCC(=O)Nc2ccc(OC(F)F)cc2)=NN1` it was 2.51%; in that of `O=C1c2ccccc2-c2ccccc2NC1O` (stereo not given), 1.47%.

Regarding `O=C1NC[C@H](CCCCN2CCN(CCc3ccccc3)C(=O)C2=O)N(CC2CCCCC2)C1=O`, the “activity, negative = toxicity” value was 19.7%.

On to `CCCNC(=O)c1cc2c(c(-c3cccc(-c4ccc(C#N)cc4)c3)n1)[C@@H](CCO)N(C(=O)CC)C2`, for which the “activity, negative = toxicity” value is -28.2%.

Source of the values: PubChem BioAssay AID686971 (National Center for Advancing Translational Sciences (NCATS), 2013).
